We go through 30 compounds from PubChem BioAssay (NCATS).

Holding throughout (assay): Primary qHTS to identify gynecologic anti-cancer compounds using libraries of approved drugs and bioactive compounds (AID 1345084); further: nearly all actives have a fitted effect of over 55% in size
Conditions in all cases: Gynecologic cancer cell panel viability, ATPlite luminescence, 48 h; series mostly up to 57.5 µM
Background: In qHTS, concentration-response curves come from the screen itself.

For assay [1], the system named is SKOV3. Put shortly: (§1)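 Cytotoxicity screen measuring ATP content by luciferase luminescence. Each compound is applied at five concentrations for 48 h at 37 C with 5% CO2.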
In assay [2] the test system is Tov-21-G. An outline of the steps: as §1
Assay [3] has as its system Tov112D. An outline of the steps:
as §1

Results filed as inconclusive are left out. Calls of active or inactive are those of the source. The call rests on the fitted dose curve; in most records, active means well fitted cell-killing curve with a large enough effect; inconclusive means small, poorly fitted or top-dose-only effect, or effect the other way; inactive means flat fitted curve, though single readings scatter.
Potency means the concentration at half of the fitted maximal effect.

`C=C1C(=O)O[C@H]2C1CCC(C)=C1C(=O)C=C(C)[C@@]12O` (stereo not given in full): the Potency result in assay [1], in assay [2] and in assay [3] was “inactive” each time.

Take `CCCN1CCC=C(c2cc(-c3ccc(C)cc3)no2)C1`: the Potency entry in assay [1], in assay [2] and in assay [3] was “inactive” throughout.

Regarding `COc1cccc(NCCC2(c3ccccc3)CC(C)(C)OC(C)(C)C2)c1`, the Potency result in assay [1], in assay [2] and in assay [3] was “inactive” throughout.

As for `COc1ccc(Cl)c(Nc2ncnc3cc(OCC4CCN(C)CC4)c(OC)cc23)c1`, the Potency in assay [1] was 3.55 µM (active); in assay [2] it was 3.16 µM (active). The Potency result in assay [3] was “inactive”.

Consider `Cc1c(F)ccc(C(=O)Nc2cc([N+](=O)[O-])ccc2N2CCN(C)CC2)c1Cl`, for which the Potency result in assay [1], in assay [2] and in assay [3] was “inactive” throughout.

Consider `CC1=CC2/C=C(\C)CCC(O)C/C=C/C(=O)OC23C(=O)NC(CC(C)C)C3C1C` (stereo not given), for which the Potency result in assay [1], in assay [2] and in assay [3] was “inactive” each time.

On to `Cc1cc(NC(=O)NCCN2CCC(O)(Cc3ccccc3)CC2)c2ccccc2n1`, for which the Potency entry in assay [1], in assay [2] and in assay [3] was “inactive” each time.

In the case of `COc1ccc(C(=O)Nc2c(Cl)cncc2Cl)cc1OC1CCCC1`, the Potency result in assay [1], in assay [2] and in assay [3] was “inactive” each time.

For `Cc1ccccc1CN1CCn2c1nc1c(c2=O)CN(Cc2ccccc2)CC1`, the Potency entry in assay [1], in assay [2] and in assay [3] was “inactive” throughout.

`O=C(CSc1nc2ccccc2c(=O)n1-c1ccccc1)Nc1ccc2c(c1)CCC2`: the Potency entry in assay [1], in assay [2] and in assay [3] was “inactive” throughout.

With `CC(C)c1cccc(C(C)C)c1NC(=O)Nc1ccc(Sc2ccc([N+](=O)[O-])cc2)cc1`, the Potency entry in assay [1], in assay [2] and in assay [3] was “inactive” in each case.

Take `COc1ccc(S(=O)(=O)n2cnc3cc(C)c(C)cc32)cc1`: the Potency result in assay [1], in assay [2] and in assay [3] was “inactive” in each case.

In the case of `CC1=CC2/C=C(\C)CCC3OC(C)(C)OC3CCC(=O)C23C(=O)NC(CC(C)C)C3C1C` (stereo not given), the Potency result in assay [1], in assay [2] and in assay [3] was “inactive” each time.

Regarding `CCCC(=O)C1(c2ccccc2)CCN(C(=O)[C@@H](Cc2ccc(OC)cc2)NC(=O)[C@@H](N)Cc2cncn2C)CC1`, the Potency entry in assay [1], in assay [2] and in assay [3] was “inactive” throughout.

With `CCC(CC)(NC(=O)C(C)C)C(=O)N[C@@H](CCCN=C(N)N)C(=O)NC1(C(=O)NC(c2ccc(F)cc2)c2ccc(F)cc2)CCCC1`, the Potency entry in assay [1], in assay [2] and in assay [3] was “inactive” throughout.

In the case of `CC#C[C@@H](CC(=O)O)c1ccc(OCc2ccc(CN3CCC4(C=Cc5ccccc54)CC3)s2)cc1`, the Potency entry in assay [1], in assay [2] and in assay [3] was “inactive” each time.

Consider `CC(C)=CCC[C@](C)(O[C@@H]1O[C@H](CO[C@@H]2OC[C@@H](O)[C@H](O)[C@H]2O)[C@@H](O)[C@H](O)[C@H]1O)[C@H]1CC[C@]2(C)[C@@H]1[C@H](O)C[C@@H]1[C@@]3(C)CC[C@H](O[C@@H]4O[C@H](CO)[C@@H](O)[C@H](O)[C@H]4O)C(C)(C)[C@@H]3CC[C@]12C`, for which the Potency entry in assay [1], in assay [2] and in assay [3] was “inactive” throughout.

`CNCCN1CCC(c2cc(CN(C)C(=O)c3cccc(Oc4ccccc4)c3)ccn2)CC1`: the Potency result in assay [1], in assay [2] and in assay [3] was “inactive” throughout.

Turning to `COc1ccc(Sc2ccc(NC(=O)c3ccccc3Cl)cc2C#N)cc1`, the Potency entry in assay [1], in assay [2] and in assay [3] was “inactive” each time.

Turning to `COC(=O)/C=C/C=C/C(=O)OC1C=C2COC(=O)C2(O)C2(C)CCCC(C)(C)C12` (stereo not given), the Potency entry in assay [1], in assay [2] and in assay [3] was “inactive” in each case.

With `O=C(O)c1cc(N(Cc2ccc(C3CCCCC3)cc2)C(=O)c2ccc(Oc3ccccc3)cc2)ccc1O`, the Potency entry in assay [1], in assay [2] and in assay [3] was “inactive” in each case.

Consider `Cc1ccc(-c2cn3c4c(sc3n2)CCCC4)cc1`, for which the Potency in assay [1] is 15.8 µM (active); in assay [2], 12.6 µM (active); in assay [3], 12.6 µM (active).

Take `CCC(C)/C=C(C)/C=C/C1=CC2=C(Cl)C(=O)C(C)(OC(C)=O)C(=O)C2(O)C(OC)O1` (stereo not given): the Potency entry in assay [1], in assay [2] and in assay [3] was “inactive” each time.

On to `Cc1nc(-c2cn3c(n2)-c2ccc(-c4cnn(C(C)(C)C(N)=O)c4)cc2OCC3)n(C(C)C)n1`, for which the Potency was 0.631 µM (active) in assay [1] and 11.2 µM (active) in assay [2]. Further, the Potency result in assay [3] is “inactive”.

Turning to `C/C=C/C=C/C(=O)O[C@@H]1C=C2COC(=O)[C@]2(O)[C@@]2(C)CCCC(C)(C)[C@H]12`, the Potency entry in assay [1], in assay [2] and in assay [3] was “inactive” in each case.

With `C=C(C(=O)OC)[C@@H]1CC=C2C=CC(=O)[C@H](C)[C@@]2(C)C1`, the Potency entry in assay [1], in assay [2] and in assay [3] was “inactive” throughout.

With `CCC(C)CNCC(=O)N1CCC2SC=CC2C1COc1cccc(C)c1` (stereo not given), the Potency entry in assay [1], in assay [2] and in assay [3] was “inactive” throughout.

For the compound `CCC(CC)Nc1nc(C)c(-c2ccc(OC(F)(F)F)cc2OC)nc1OC`, the Potency result in assay [1], in assay [2] and in assay [3] was “inactive” each time.

In the case of `COc1ccc(C#Cc2ccc(C(=O)N3CCC[C@@H](CO)C3)cc2)cc1`, the Potency result in assay [1], in assay [2] and in assay [3] was “inactive” throughout.

Take `CC(C)c1ccc(NC(=O)Cn2cnc3c2c(=O)n(C)c(=O)n3C)cc1`: the Potency result in assay [1], in assay [2] and in assay [3] was “inactive” throughout.
